In all, about 310,000 compounds went through this assay and about 14,000 (4.5%) showed an effect of 50% or more. Effects have a minus sign here. The list comes from a sample in which strong results are over-represented; it also holds similar structures and randomly drawn compounds.
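Also: peak tail current of the secondary pulse compared with the same well before compound.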

The assay deals with human ether-à-go-go-related gene (hERG) potassium channel (human, UniProt Q12809). Kind of assay: primary screen, population patch clamp on CHO cells stably expressing hERG; higher = less effect of the substance.
Sequence of human ether-à-go-go-related gene (hERG) potassium channel (Q12809 whole entry, looked up): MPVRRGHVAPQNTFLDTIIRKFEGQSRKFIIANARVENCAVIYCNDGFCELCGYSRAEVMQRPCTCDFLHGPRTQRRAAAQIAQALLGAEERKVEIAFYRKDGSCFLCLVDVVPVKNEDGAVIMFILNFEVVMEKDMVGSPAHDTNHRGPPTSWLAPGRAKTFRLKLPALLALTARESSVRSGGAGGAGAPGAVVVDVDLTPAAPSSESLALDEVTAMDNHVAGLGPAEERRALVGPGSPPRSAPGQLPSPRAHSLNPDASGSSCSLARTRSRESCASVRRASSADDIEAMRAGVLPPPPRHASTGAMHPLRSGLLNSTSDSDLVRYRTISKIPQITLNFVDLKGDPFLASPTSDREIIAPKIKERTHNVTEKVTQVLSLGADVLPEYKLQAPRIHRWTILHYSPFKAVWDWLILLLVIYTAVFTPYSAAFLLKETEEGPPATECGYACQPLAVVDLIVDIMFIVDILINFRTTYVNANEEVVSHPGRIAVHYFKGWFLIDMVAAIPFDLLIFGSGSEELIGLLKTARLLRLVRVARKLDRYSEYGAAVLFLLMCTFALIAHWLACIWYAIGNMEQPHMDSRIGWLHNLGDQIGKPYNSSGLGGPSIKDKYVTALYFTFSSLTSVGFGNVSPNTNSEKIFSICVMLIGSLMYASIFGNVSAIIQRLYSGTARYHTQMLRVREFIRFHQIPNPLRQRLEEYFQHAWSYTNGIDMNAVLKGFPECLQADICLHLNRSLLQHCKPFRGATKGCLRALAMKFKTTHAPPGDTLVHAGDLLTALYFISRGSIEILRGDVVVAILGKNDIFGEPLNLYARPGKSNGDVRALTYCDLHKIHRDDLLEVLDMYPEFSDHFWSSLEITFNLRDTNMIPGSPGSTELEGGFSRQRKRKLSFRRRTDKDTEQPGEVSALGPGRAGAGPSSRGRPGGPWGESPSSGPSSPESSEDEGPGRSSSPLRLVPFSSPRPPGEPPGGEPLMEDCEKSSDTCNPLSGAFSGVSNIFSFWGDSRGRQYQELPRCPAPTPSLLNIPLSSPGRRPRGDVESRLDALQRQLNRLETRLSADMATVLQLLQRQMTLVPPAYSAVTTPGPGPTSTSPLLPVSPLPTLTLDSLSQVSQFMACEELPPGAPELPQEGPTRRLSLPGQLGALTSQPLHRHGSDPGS
Turning to `O=C(CSc1nnc(NC(=O)c2ccccc2F)s1)NC1CC1`, the “hERG current change (%, negative = inhibition) at 10uM” value was 19.2%.
The same measure for `Cc1cc(CNC(=O)CCc2nnc(CCCCc3ccccc3)o2)nn1C`: 38.1%.
Consider `CN1CCCN(C(=O)/C=C/c2ccc(Cl)cc2Cl)CC1.Cl`, for which the “hERG current change (%, negative = inhibition) at 10uM” value is reported as -67%.
The same measure for `O=C(CN1CCOCC1)Nc1cc([N+](=O)[O-])ccc1Cl`: -17%; for `CC(=O)Oc1ccc2oc(=O)c3c(c2c1)CCCN3C(=O)CN1CCN(c2ncccn2)CC1`: -7.91%.
The same measure for `N#CCC(=O)Nc1ccc(C(=O)NCC2(N3CCOCC3)CCCCC2)cc1`: 7.48%; for `COc1cccc(OC)c1C(=O)NC(C)CCc1ccccc1` (stereo not drawn): -19.1%; for `O=C(Nc1cc(Cl)ccc1N1CCOCC1)c1cccnc1Cl`: 1.8%.
Turning to `CC(=O)n1cc(CO)c2ccccc21`, the “hERG current change (%, negative = inhibition) at 10uM” value was 9.03%.
To `O=C(NNC(=O)C1CC=CCC1C(=O)O)c1cccs1` (stereo not drawn) belongs 16.2%; to `CC(=O)N/C(=C/c1ccc(Cl)cc1)C(=O)NCCc1c[nH]c2ccccc12`, -20.8%; to `CCOc1ccc(N(Cc2ccc(C(=O)O)cc2)S(=O)(=O)c2ccc(C)cc2)cc1`, -12.5%.
For `Nn1c(Cc2ccccc2F)nnc1SCCOc1ccc(Cl)cc1`, the “hERG current change (%, negative = inhibition) at 10uM” value is listed as -14.1%.
To `NC(N)=NC(=O)c1nc(Cl)c(N2CCCCCC2)nc1N` belongs -58.6%; to `Cc1cccc(C(=O)N/N=C/c2ccc(OC3CSC3)cc2)c1`, -92.4%.
For the molecule `Cc1cc(Oc2ccccc2)nc(SCC(=O)Nc2ccccc2)n1`, the “hERG current change (%, negative = inhibition) at 10uM” value is 19.4%.
Regarding `CN(C)CCN(C(=O)/C=C/c1cccs1)c1nc2c(F)cc(F)cc2s1.Cl`, the “hERG current change (%, negative = inhibition) at 10uM” value is reported as -47.8%.
To `CCOC(=O)c1c(NC(=O)COC(=O)Cc2c[nH]c3ccccc23)sc(C(=O)N(C)C)c1C` belongs -62.5%.
The same measure for `CCOc1ccc(N(C(=O)/C=C/C(=O)Nc2cc(C)on2)C(C(=O)NC2CCCC2)c2ccccc2C)cc1` (stereo not drawn): -6.96%; for `Cc1ccccc1NS(=O)(=O)c1cccc2nonc12`: 2.34%; for `CCOCCCn1c(=NC(C)=O)c(C#N)cc2c(=O)n3cccc(C)c3nc21`: -41.8%.
Consider `O=C(NCC(=O)N(c1ccccc1)C(C(=O)NC1CCCCC1)c1ccncc1)c1ccco1` (stereo not drawn), for which the “hERG current change (%, negative = inhibition) at 10uM” value came out at 5.92%.
As for `COc1ccc(S(=O)(=O)c2ccc(OC)c(OC)c2)cc1OC`, the “hERG current change (%, negative = inhibition) at 10uM” value was -12.2%.
To `CCOC(=O)c1cnc2c(OC)cccc2c1N1CCN(c2ccccc2OC)CC1` belongs -45.4%.
The same measure for `COc1ccc(C(=O)C2CCCN(C(=O)CSC)C2)cc1OC` (stereo not drawn): 8.85%; for `CCOC(=O)Nc1ccc2c(c1)Sc1ccccc1N2C(=O)CCN1CCOCC1`: -17.6%; for `CCN(CC)S(=O)(=O)c1cccc(-c2nnc(SCc3nnc(-c4cccs4)o3)n2N)c1`: -44.3%.
For the molecule `O=C(c1cc(F)ccc1F)C1CCCN(Cc2cc(Cl)ccc2O)C1` (stereo not drawn), the “hERG current change (%, negative = inhibition) at 10uM” value is listed as 0.916%.
For `COc1ccc(CCNC(=O)COC(=O)COc2ccc(Cl)cc2)cc1OC`, the “hERG current change (%, negative = inhibition) at 10uM” value is given as 7.05%.
In the case of `CCOc1ccc2nc(N3CCC(C(=O)NCCCN4CCOCC4)CC3)sc2c1`, the “hERG current change (%, negative = inhibition) at 10uM” value is -17.7%.
For the molecule `CCn1c(=O)cc(SCC(=O)NCCN2CCN(Cc3ccccc3)CC2)c2ccccc21`, the “hERG current change (%, negative = inhibition) at 10uM” value was -49.4%.
The same measure for `Cc1cc(OCC(=O)N2CCN(c3ccccn3)CC2)cc(C)c1Br`: -32.3%; for `CCC(C(=O)Nc1ccncc1)c1ccccc1` (stereo not drawn): 0.0329%; for `CN(C)CCNc1cnn(-c2ccccc2)c(=O)c1Cl`: 14.2%.
To `COc1ccc(S(=O)(=O)N2CCOC2CNC(=O)C(=O)NCc2ccncc2)cc1` (stereo not drawn) belongs 3.26%; to `COc1ccc(OC(=O)c2cn(C)nc2C(F)(F)F)cc1`, -1.05%.
The same measure for `O=C(CN1CCN(Cc2ccccc2)CC1)Nc1ccc(Cl)cc1`: -68.4%; for `COc1ccc(-c2nnc(SCc3nc4ccccc4s3)n2C(C)C)cc1`: -67.7%.
As to `COc1ccc(CN2CCCC(CO)(Cc3cccc(Cl)c3)C2)cc1OC` (stereo not drawn), the “hERG current change (%, negative = inhibition) at 10uM” value is listed as -63.2%.
Turning to `CCn1ncc(Cl)c1C(=O)Nc1ccc2c(c1)CCC2`, the “hERG current change (%, negative = inhibition) at 10uM” value turned out to be 3.85%.
The same measure for `COc1ccc(N(CC(=O)NCCSc2ccccn2)S(=O)(=O)c2ccc(C)cc2)cc1OC`: -17.7%.
For `O=C(OCCCN1CCCCC1)c1ccc(O)cc1`, the “hERG current change (%, negative = inhibition) at 10uM” value is listed as -54.6%.
To `COc1nc(N/N=C/c2ccccc2F)nc(N2CCCCC2)n1` belongs -15.6%; to `O=C(/C=C/c1ccc([N+](=O)[O-])cc1)NCCc1ccc(F)cc1`, -60.3%; to `Cc1ccc2[nH]c(=O)c(-c3nc4ccccn4c3NCc3ccco3)cc2c1`, -12.3%.
`O=C(CCSc1ccc(Cl)cc1)N1CCN(c2ccc(O)cc2)CC1`: the “hERG current change (%, negative = inhibition) at 10uM” value is -23.8%.
The same measure for `O=[N+]([O-])c1cc(CN2CCCCCC2)ccc1O`: 9.47%; for `CSc1nnc(-c2ccc(Br)s2)n1C`: 1.98%; for `CCOC(=O)c1cc2c(=O)n3cccc(C)c3nc2n(CCOC)c1=NC(C)=O`: -16.3%.
To `COc1cccc(C(=O)NC2CC3CCCC(C2)N3CC(=O)Nc2ccccc2C(F)(F)F)c1` (stereo not drawn) belongs 15.8%.
Regarding `Cc1c(O)ccc2c(CN3CCN(C/C=C/c4ccccc4)CC3)cc(=O)oc12`, the “hERG current change (%, negative = inhibition) at 10uM” value was -64.1%.
The same measure for `Cc1coc2cc3oc(=O)c(CCC(=O)N4C[C@H]5C[C@@H](C4)c4cccc(=O)n4C5)c(C)c3cc12`: -42.5%; for `COc1cccc(NC(=O)CCC(=O)Nc2ccc3nc(N4CCOCC4)cc(C)c3c2)c1`: 23.4%; for `CCc1ccccc1NC(=S)N1CCC(C(=O)c2ccc(F)cc2)CC1`: -63%.
Regarding `Cl.OC(COc1ccc(Cl)cc1)CN1CCCCC1` (stereo not drawn), the “hERG current change (%, negative = inhibition) at 10uM” value is -61.9%.
Consider `COc1cccc(NC(=O)CCN2CCN(c3ccccc3F)CC2)c1`, for which the “hERG current change (%, negative = inhibition) at 10uM” value is -12%.
To `CCOC(=O)N1CCN(C(=O)/C=C/c2ccc(OC)cc2)CC1` belongs -17.8%.
To `O=C(CCc1ccccc1)N1CCN(c2ccc([N+](=O)[O-])cc2)CC1` belongs -73.1%.
Regarding `Cc1ccc(-n2c(-c3ccc(Cl)cc3)c[n+]3c2CCC3)cc1.[Br-]`, the “hERG current change (%, negative = inhibition) at 10uM” value is -62.4%.
To `COc1ccc(NC(=O)COc2ccccc2F)cc1S(=O)(=O)N1CCCCC1` belongs 6.02%.
